# Publication PMC7862700, “An all-to-all approach to the identification of sequence-specific readers for epigenetic DNA modifications on cytosine”
# What was measured:
# Test in all cases: DAPPL (digital affinity profiling via proximity ligation, sequencing); 10 mM Tris-HCl pH 7.5, 50 mM NaCl, 1 mM DTT, 4% glycerol, room temperature, 30 min; GST-TFs on glutathione beads, 16-mer random dsDNA library, 0.1% formaldehyde crosslink after washing; high values mean tight binding
# Conditions in all cases: protein: recombinant; tags: N-terminal GST; dsDNA, one strand shown
# ELK1 = target: T1, ELK1 (Homo sapiens, UniProt P19419 1-428)
# T1 sequence: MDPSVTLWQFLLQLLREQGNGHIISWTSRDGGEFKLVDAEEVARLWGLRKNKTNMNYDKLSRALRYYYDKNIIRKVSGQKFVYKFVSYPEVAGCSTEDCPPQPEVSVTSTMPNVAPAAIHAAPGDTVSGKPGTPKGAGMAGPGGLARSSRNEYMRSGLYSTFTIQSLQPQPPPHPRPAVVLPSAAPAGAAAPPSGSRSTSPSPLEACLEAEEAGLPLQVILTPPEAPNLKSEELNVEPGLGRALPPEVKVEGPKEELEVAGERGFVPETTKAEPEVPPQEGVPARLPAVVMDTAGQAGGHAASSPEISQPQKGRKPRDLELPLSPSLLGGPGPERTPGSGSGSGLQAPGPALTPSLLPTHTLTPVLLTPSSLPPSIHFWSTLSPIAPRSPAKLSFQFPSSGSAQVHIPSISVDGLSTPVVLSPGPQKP
# In short: (§1)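 A tag-only sample was pooled with DNA-barcoded human transcription factors that had been expressed in yeast as GST fusions and captured on glutathione beads. The pools were incubated for 30 min at room temperature with 200 nmole of a random double-stranded 16-mer DNA library in Tris/NaCl/DTT/glycerol buffer, then washed, crosslinked with 0.1% formaldehyde, proximity-ligated (BsaI/T4 ligase, 1 h, 37 °C), PCR-amplified and sequenced on an Illumina NextSeq500. Binding signal is each hexamer's read frequency for a factor divided by its frequency for the tag-only sample.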
# GABPA = target: T2, GABPA (Homo sapiens, UniProt Q06546 1-454)
# T2 sequence: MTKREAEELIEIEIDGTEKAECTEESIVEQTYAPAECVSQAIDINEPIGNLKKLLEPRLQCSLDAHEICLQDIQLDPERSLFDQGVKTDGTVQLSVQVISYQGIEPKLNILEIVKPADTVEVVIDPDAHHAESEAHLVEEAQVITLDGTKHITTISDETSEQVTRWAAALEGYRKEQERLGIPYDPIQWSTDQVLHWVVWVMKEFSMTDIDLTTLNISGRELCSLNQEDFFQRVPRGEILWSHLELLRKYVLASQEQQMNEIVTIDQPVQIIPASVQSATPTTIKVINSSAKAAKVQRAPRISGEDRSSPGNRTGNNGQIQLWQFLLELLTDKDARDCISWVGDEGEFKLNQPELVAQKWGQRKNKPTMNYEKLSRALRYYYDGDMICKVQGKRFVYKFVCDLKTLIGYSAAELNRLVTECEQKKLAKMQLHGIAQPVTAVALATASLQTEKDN
# In short: as §1
# ERG = target: T3, ERG (Homo sapiens, UniProt P11308 1-479)
# T3 sequence: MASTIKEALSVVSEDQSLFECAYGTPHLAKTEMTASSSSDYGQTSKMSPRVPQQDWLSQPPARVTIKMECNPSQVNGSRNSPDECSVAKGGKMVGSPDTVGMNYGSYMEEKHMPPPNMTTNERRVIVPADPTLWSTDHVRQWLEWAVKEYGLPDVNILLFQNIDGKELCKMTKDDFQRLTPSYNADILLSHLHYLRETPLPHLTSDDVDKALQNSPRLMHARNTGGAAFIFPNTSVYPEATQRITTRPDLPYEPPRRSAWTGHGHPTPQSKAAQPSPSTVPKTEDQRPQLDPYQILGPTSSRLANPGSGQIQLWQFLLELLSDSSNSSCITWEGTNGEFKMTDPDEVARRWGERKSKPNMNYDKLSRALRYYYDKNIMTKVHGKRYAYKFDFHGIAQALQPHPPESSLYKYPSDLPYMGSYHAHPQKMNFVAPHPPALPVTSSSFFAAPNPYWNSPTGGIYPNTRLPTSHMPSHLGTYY
# In short: as §1
# ELF1 = ELF1 (Homo sapiens, UniProt P32519 1-619)
# Chain of ELF1 (P32519 whole entry): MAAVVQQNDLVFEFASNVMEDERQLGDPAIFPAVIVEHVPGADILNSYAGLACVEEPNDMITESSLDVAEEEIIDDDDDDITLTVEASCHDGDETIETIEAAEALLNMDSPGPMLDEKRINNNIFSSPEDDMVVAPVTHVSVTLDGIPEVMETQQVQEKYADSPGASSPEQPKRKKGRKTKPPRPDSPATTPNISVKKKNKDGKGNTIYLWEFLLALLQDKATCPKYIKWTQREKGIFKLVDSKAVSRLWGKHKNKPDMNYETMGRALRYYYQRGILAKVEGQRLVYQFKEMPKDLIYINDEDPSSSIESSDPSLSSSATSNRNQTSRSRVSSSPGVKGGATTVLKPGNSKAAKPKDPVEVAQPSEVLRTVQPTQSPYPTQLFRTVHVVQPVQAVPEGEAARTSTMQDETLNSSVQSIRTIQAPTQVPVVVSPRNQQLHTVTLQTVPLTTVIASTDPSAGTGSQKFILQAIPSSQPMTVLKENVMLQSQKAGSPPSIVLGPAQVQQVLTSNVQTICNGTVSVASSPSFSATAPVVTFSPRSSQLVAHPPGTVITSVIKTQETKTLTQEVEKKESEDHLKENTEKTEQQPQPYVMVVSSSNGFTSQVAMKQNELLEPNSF
# In short: as §1
# EHF = target: T4, EHF (Homo sapiens, UniProt Q9NZC4 1-300)
# T4 sequence: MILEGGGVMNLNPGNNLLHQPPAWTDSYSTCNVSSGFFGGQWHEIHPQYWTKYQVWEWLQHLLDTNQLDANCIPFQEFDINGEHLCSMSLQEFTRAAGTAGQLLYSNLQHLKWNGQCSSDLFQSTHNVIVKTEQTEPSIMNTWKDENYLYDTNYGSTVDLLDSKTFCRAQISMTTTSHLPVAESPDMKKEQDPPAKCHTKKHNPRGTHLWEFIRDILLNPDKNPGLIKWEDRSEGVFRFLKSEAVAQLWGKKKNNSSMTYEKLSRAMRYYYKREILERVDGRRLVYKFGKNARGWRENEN
# In short: as §1
# SPIB = SPIB (Homo sapiens, UniProt Q01892 1-262)
# Chain of SPIB (Q01892 whole entry): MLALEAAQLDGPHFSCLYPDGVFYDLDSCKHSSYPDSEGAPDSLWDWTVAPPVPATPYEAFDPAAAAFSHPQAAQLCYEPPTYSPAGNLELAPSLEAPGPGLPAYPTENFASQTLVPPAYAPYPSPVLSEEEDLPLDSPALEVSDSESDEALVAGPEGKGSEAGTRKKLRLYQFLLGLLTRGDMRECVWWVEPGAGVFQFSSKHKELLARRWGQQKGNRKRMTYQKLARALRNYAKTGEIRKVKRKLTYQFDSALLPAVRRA
# In short: as §1
# FEV = target: T5, FEV (Homo sapiens, UniProt Q99581 1-238)
# T5 sequence: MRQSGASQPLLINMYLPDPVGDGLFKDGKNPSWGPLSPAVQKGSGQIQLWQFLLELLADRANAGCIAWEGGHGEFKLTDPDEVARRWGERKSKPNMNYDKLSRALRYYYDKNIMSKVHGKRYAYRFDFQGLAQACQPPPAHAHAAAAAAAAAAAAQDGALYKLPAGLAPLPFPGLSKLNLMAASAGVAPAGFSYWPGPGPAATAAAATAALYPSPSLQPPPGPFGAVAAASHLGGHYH
# In short: as §1
# ETV5 = ETV5 (Homo sapiens, UniProt P41161 1-510)
# Chain of ETV5 (P41161 whole entry): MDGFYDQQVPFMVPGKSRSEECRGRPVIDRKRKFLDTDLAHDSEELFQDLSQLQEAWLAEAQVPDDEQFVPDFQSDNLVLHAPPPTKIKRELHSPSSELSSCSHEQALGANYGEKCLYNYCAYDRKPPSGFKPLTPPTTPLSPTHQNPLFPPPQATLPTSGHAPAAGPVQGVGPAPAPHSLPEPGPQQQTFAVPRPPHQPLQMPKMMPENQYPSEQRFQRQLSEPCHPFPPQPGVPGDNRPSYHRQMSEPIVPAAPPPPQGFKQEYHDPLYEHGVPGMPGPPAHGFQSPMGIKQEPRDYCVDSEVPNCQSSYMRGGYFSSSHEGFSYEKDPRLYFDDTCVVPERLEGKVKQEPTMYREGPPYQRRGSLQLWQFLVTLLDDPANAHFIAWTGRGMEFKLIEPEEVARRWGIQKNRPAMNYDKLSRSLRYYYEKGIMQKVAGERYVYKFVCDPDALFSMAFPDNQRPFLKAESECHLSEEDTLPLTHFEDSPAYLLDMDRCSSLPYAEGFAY
# In short: as §1
# ELF4 = ELF4 (Homo sapiens, UniProt Q99607 1-663)
# Chain of ELF4 (Q99607 whole entry): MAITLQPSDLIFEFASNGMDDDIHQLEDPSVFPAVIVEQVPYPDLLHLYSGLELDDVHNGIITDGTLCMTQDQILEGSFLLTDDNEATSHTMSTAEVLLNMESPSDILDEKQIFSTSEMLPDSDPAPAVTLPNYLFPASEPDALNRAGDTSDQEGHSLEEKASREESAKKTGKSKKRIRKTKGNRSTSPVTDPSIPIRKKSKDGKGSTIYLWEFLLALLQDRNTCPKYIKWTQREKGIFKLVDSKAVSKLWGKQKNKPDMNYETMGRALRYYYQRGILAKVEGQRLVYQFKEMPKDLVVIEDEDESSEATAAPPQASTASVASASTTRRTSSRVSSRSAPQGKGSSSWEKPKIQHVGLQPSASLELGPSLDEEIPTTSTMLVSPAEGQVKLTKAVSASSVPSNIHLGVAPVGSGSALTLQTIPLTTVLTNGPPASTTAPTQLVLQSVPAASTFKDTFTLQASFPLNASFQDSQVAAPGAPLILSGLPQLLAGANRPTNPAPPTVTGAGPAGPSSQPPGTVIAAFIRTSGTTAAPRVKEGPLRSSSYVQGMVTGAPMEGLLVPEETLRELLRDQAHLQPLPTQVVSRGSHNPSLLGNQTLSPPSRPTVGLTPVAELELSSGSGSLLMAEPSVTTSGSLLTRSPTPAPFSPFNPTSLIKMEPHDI
# In short: as §1
# ETV2 = target: T6, ETV2 (Homo sapiens, UniProt O00321 1-342)
# T6 sequence: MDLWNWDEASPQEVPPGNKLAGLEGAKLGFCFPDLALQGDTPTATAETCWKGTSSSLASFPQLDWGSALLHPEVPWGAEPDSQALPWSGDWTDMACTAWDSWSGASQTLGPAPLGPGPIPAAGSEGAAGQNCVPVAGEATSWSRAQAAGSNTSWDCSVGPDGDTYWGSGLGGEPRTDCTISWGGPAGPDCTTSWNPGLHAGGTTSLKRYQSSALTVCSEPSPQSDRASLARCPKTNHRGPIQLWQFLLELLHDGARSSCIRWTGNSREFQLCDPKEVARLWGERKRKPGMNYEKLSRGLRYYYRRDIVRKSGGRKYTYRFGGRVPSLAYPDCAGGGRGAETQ
# In short: as §1
# ELF3 = target: T7, ELF3 (Homo sapiens, UniProt P78545 1-371)
# T7 sequence: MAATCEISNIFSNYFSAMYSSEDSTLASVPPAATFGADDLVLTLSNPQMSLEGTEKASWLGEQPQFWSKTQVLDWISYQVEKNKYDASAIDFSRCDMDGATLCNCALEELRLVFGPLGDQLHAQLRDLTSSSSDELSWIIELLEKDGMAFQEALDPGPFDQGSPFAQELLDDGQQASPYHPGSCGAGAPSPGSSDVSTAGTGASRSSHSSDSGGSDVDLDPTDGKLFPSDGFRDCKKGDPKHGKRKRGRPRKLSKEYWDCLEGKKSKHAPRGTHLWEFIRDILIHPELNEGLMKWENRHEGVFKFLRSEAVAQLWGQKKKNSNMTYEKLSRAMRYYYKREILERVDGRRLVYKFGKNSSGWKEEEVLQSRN
# In short: as §1
# ETV1 = ETV1 (Homo sapiens, UniProt P50549 1-477)
# Chain of ETV1 (P50549 whole entry): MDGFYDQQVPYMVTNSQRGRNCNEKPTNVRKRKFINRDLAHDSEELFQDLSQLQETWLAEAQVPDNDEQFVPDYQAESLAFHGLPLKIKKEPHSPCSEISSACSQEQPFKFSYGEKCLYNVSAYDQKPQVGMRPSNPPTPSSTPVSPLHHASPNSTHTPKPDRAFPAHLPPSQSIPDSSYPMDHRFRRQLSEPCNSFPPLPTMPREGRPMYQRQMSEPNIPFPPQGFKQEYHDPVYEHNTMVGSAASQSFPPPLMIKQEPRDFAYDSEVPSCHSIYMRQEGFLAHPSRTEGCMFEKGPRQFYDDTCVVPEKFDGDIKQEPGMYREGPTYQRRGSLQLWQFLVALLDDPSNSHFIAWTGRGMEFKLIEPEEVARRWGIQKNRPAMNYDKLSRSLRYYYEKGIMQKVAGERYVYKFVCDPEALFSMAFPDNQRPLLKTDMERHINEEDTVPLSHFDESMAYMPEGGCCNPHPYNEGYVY
# In short: as §1
# ERF = target: T8, ERF (Homo sapiens, UniProt P50548 1-548)
# T8 sequence: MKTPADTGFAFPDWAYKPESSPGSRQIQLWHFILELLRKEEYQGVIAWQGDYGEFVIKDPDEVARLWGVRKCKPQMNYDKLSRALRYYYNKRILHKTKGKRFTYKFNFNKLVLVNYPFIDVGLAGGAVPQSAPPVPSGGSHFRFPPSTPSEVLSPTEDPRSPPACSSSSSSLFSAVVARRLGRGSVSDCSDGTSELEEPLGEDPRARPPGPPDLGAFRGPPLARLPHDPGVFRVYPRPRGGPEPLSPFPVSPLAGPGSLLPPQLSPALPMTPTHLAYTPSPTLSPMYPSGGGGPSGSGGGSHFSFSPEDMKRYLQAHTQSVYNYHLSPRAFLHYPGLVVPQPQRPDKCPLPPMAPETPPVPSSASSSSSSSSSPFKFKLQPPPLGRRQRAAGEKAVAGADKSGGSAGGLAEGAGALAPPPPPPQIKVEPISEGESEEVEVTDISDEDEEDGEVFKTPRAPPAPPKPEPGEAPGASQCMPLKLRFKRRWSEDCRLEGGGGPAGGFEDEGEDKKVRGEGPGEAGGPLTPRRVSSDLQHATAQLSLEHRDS
# In short: as §1
# ETV3L = target: T9, ETV3L (Homo sapiens, UniProt Q6ZN32 1-361)
# T9 sequence: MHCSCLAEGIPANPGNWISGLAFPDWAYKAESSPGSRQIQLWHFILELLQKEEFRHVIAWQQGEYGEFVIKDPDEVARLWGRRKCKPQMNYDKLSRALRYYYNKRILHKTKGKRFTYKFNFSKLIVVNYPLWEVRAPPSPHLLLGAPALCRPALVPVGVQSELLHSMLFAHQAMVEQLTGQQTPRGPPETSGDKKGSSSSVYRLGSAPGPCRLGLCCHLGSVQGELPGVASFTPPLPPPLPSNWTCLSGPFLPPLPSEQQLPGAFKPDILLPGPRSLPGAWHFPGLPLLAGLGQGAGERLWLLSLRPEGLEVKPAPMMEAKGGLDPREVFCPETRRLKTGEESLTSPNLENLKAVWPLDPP
# In short: as §1
# ETS2 = target: T10, ETS2 (Homo sapiens, UniProt P15036 1-469)
# T10 sequence: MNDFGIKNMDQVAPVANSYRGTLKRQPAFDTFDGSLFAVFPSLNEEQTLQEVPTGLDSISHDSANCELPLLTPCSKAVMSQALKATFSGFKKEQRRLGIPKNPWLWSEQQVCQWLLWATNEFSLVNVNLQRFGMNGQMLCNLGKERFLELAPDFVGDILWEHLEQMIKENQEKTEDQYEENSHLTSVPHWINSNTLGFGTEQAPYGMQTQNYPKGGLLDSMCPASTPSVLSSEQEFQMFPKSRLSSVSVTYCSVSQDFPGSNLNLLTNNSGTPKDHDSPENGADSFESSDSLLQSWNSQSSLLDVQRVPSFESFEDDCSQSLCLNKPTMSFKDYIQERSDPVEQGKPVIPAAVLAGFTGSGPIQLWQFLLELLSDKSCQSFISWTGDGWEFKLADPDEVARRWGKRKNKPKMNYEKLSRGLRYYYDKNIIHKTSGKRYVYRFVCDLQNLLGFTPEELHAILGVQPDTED
# In short: as §1
# SPDEF = target: T11, SPDEF (Homo sapiens, UniProt O95238 1-335)
# T11 sequence: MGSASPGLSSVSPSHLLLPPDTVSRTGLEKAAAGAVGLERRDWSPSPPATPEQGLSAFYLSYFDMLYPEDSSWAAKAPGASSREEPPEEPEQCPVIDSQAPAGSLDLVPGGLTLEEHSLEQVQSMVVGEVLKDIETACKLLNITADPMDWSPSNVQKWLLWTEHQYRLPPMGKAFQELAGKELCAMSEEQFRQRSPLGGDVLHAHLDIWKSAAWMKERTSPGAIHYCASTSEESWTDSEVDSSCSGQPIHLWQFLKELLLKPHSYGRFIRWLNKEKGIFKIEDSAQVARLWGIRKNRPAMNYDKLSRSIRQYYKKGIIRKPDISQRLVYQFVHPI
# In short: as §1
# ETV7 = target: T12, ETV7 (Homo sapiens, UniProt Q9Y603 1-341)
# T12 sequence: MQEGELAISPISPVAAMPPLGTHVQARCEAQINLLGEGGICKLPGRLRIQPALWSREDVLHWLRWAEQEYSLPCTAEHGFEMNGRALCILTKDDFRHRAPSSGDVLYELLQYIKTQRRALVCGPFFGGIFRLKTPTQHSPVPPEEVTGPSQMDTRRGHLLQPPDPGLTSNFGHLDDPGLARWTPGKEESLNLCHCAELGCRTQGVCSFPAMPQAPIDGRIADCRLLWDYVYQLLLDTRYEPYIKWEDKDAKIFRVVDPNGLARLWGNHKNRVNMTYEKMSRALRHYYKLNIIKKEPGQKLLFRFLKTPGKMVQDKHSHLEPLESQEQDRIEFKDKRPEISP
# In short: as §1
# ETV3 = target: T13, ETV3 (Homo sapiens, UniProt P41162-2 1-143)
# T13 sequence: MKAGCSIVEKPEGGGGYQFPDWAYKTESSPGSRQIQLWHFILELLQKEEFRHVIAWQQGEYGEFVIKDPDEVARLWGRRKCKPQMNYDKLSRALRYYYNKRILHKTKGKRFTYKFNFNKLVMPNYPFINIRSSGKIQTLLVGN
# In short: as §1
# ETV6 = ETV6 (Homo sapiens, UniProt P41212 1-452)
# Chain of ETV6 (P41212 whole entry): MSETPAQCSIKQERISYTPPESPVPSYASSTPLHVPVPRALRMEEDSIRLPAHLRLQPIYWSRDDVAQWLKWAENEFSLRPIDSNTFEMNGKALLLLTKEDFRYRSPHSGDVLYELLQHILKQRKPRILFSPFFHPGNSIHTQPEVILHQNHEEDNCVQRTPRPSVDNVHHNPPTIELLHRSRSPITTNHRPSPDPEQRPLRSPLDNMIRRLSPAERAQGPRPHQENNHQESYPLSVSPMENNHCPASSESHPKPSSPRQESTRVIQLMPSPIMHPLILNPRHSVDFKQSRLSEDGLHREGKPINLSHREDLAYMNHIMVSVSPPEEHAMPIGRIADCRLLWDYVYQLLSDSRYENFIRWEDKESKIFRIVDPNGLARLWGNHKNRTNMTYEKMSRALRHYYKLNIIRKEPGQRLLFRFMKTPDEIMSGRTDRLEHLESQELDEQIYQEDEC
# In short: as §1
sequence,measurement,setting,value
CCCGTC,binding signal,ELK1,"1.1 fold enrichment (6-mer frequency, TF over GST control)"
same,binding signal,GABPA,"1.01 fold enrichment (6-mer frequency, TF over GST control)"
same,binding signal,ERG,"1.1 fold enrichment (6-mer frequency, TF over GST control)"
same,binding signal,ELF1,"1.13 fold enrichment (6-mer frequency, TF over GST control)"
same,binding signal,EHF,"1.09 fold enrichment (6-mer frequency, TF over GST control)"
same,binding signal,SPIB,"1.05 fold enrichment (6-mer frequency, TF over GST control)"
same,binding signal,FEV,"1.09 fold enrichment (6-mer frequency, TF over GST control)"
same,binding signal,ETV5,"1.08 fold enrichment (6-mer frequency, TF over GST control)"
same,binding signal,ELF4,"1.07 fold enrichment (6-mer frequency, TF over GST control)"
same,binding signal,ETV2,"1.32 fold enrichment (6-mer frequency, TF over GST control)"
same,binding signal,ELF3,"1.03 fold enrichment (6-mer frequency, TF over GST control)"
same,binding signal,ETV1,"1.1 fold enrichment (6-mer frequency, TF over GST control)"
same,binding signal,ERF,"1.14 fold enrichment (6-mer frequency, TF over GST control)"
same,binding signal,ETV3L,"1 fold enrichment (6-mer frequency, TF over GST control)"
same,binding signal,ETS2,"1.04 fold enrichment (6-mer frequency, TF over GST control)"
same,binding signal,SPDEF,"1.12 fold enrichment (6-mer frequency, TF over GST control)"
same,binding signal,ETV7,"1.16 fold enrichment (6-mer frequency, TF over GST control)"
same,binding signal,ETV3,"1.03 fold enrichment (6-mer frequency, TF over GST control)"
same,binding signal,ETV6,"1.07 fold enrichment (6-mer frequency, TF over GST control)"
